Measured values as given in the supplement of paper PMC10849652.
About 7,900 targets were measured; listed, in parts, are those with a hit and a random draw of the rest. About 0.6% of all pairs of compound and target were hits.

Experiments:
Experiment in all cases: log2 fold change, soluble protein after heating vs DMSO (PISA); higher = thermal stabilisation; K562 cells, 10 uM, 30 min; active = over 0.2 and 3.5 SD of the protein, either way, in both replicates (recomputed)
saracatinib = compound: CN1CCN(CCOc2cc(OC3CCOCC3)c3c(Nc4c(Cl)ccc5c4OCO5)ncnc3c2)CC1 [saracatinib]
How it was run: (§1)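 K562 cells at 2×10^6 cells/mL were treated for 30 min with 10 μM compound, and aliquots were heated for 3 min over 48°C-58°C before pooling. Extraction used PBS with 0.5% NP-40 at 4°C, and soluble protein was the supernatant after 21,000xg for 90 min, measured by TMTpro 16plex LC-MS/MS with channel sums equalised. Thermal stability values, relative to control samples and from duplicates, are log2 fold changes.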

sotrastaurin = compound: CN1CCN(c2nc(C3=C(c4c[nH]c5ccccc45)C(=O)NC3=O)c3ccccc3n2)CC1 [sotrastaurin]
How it was run: as §1

alvocidib = compound: CN1CC[C@H](c2c(O)cc(O)c3c(=O)cc(-c4ccccc4Cl)oc23)[C@H](O)C1 [alvocidib]
How it was run: as §1

Tubastatin A = compound: CN1CCc2c(c3ccccc3n2Cc2ccc(C(=O)NO)cc2)C1 [Tubastatin A]
How it was run: as §1

[1] = compound: CNC(=O)C1=CC=CC=C1NC2=NC(=NC=C2Cl)NC3=C(C=C(C=C3)N4CCOCC4)OC
How it was run: as §1

defactinib = compound: CNC(=O)c1ccc(Nc2ncc(C(F)(F)F)c(NCc3nccnc3N(C)S(C)(=O)=O)n2)cc1 [defactinib]
How it was run: as §1

[2] = compound: CNc1nc(-c2ccc3c(N)n[nH]c3c2)cc(N2C[C@@H](C(=O)NC3CCCCC3)CC[C@H]2C)n1
How it was run: as §1

[3] = compound: COC(=O)[C@H](CCSC)NC(=O)C1=C(C=C(C=C1)NC[C@H](CS)N)C2=CC=CC=C2
How it was run: as §1

[4] = compound: COC1=CC=C(C=C1)CN2C=CC3=C2C=C(C=C3)C(=O)NO
How it was run: as §1

filanesib = compound: CON(C)C(=O)N1N=C(c2cc(F)ccc2F)S[C@@]1(CCCN)c1ccccc1 [filanesib]
How it was run: as §1

zotarolimus = compound: CO[C@H]1C[C@@H]2CC[C@@H](C)[C@@](O)(O2)C(=O)C(=O)N2CCCC[C@H]2C(=O)O[C@H]([C@H](C)C[C@@H]2CC[C@H](n3cnnn3)[C@H](OC)C2)CC(=O)[C@H](C)/C=C(\C)[C@@H](O)[C@@H](OC)C(=O)[C@H](C)C[C@H](C)/C=C/C=C/C=C/1C [zotarolimus]
How it was run: as §1

idasanutlin = compound: COc1cc(C(=O)O)ccc1NC(=O)[C@@H]1N[C@@H](CC(C)(C)C)[C@](C#N)(c2ccc(Cl)cc2F)[C@H]1c1cccc(Cl)c1F [idasanutlin]
How it was run: as §1

alisertib = compound: COc1cc(Nc2ncc3c(n2)-c2ccc(Cl)cc2C(c2c(F)cccc2OC)=NC3)ccc1C(=O)O [alisertib]
How it was run: as §1

[5] = compound: COc1cc2nc(-c3cc(F)ccc3O)nc(N[C@@H]3CNC[C@H]3C(C)(C)O)c2cc1OC
How it was run: as §1

gefitinib = compound: COc1cc2ncnc(Nc3ccc(F)c(Cl)c3)c2cc1OCCCN1CCOCC1 [gefitinib]
How it was run: as §1

[6] = compound: COc1cccc2cc(-c3nc([C@H]4CC[C@H](C(=O)O)CC4)n4ncnc(N)c34)[nH]c12
How it was run: as §1

lapatinib = compound: CS(=O)(=O)CCNCc1ccc(-c2ccc3ncnc(Nc4ccc(OCc5cccc(F)c5)c(Cl)c4)c3c2)o1 [lapatinib]
How it was run: as §1

rucaparib = compound: CNCc1ccc(-c2[nH]c3cc(F)cc4c3c2CCNC4=O)cc1 [rucaparib]
How it was run: as §1

encorafenib = compound: COC(=O)N[C@@H](C)CNc1nccc(-c2cn(C(C)C)nc2-c2cc(Cl)cc(NS(C)(=O)=O)c2F)n1 [encorafenib]
How it was run: as §1

pictilisib = compound: CS(=O)(=O)N1CCN(Cc2cc3nc(-c4cccc5[nH]ncc45)nc(N4CCOCC4)c3s2)CC1 [pictilisib]
How it was run: as §1

Measured: log2 fold change

SLC27A1 (UniProt Q6PCB7)
Chain of UniProt Q6PCB7 (Q6PCB7 whole entry, looked up): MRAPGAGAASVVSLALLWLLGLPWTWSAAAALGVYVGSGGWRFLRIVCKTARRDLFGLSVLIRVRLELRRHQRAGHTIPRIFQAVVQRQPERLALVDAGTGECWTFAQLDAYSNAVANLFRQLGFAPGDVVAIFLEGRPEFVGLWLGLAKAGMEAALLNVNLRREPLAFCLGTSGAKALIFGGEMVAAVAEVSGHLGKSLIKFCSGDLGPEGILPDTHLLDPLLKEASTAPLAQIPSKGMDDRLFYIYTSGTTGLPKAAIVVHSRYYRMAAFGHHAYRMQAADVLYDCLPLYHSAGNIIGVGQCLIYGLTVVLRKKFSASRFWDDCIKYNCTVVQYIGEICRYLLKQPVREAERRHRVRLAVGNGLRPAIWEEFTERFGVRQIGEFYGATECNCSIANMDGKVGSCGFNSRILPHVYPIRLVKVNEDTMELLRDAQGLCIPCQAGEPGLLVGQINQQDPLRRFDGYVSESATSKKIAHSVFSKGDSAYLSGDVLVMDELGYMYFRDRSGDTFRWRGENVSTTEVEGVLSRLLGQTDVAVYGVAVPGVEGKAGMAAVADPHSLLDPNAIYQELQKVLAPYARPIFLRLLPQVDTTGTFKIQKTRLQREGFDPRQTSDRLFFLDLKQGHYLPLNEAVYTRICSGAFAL
inactive: saracatinib -0.007 | sotrastaurin 0.013 | alvocidib -0.203 | Tubastatin A -0.252 | [1] -0.011 | defactinib 0.064 | [2] 0.146 | [3] -0.183 | [4] -0.263 | filanesib 0.118 | zotarolimus 0.064 | idasanutlin -0.038 | alisertib 0.004 | [5] 0.069 | gefitinib 0.016 | [6] -0.031 | lapatinib 0.014

TM9SF2 (UniProt Q99805)
Chain of UniProt Q99805 (Q99805 whole entry, looked up): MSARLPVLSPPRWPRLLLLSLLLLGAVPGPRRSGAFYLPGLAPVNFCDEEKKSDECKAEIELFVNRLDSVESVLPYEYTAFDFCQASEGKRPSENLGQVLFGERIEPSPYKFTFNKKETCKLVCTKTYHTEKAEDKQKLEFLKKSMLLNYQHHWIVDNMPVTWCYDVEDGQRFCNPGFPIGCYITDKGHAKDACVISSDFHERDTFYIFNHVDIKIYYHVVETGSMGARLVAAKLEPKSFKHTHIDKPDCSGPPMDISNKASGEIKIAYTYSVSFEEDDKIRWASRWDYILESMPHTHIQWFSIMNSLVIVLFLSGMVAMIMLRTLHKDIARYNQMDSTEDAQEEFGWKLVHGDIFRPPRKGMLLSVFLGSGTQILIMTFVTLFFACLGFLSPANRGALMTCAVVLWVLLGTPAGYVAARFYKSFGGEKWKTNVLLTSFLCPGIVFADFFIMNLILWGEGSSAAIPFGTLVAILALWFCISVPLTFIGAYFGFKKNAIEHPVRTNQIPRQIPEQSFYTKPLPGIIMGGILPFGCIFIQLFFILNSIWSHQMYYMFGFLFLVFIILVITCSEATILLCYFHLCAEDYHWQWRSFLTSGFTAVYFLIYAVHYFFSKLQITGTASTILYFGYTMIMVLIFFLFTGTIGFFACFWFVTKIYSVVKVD
inactive: saracatinib 0.038 | sotrastaurin -0.01 | alvocidib -0.039 | Tubastatin A -0.001 | [1] 0.005 | defactinib 0.006 | rucaparib 0.015 | [2] -0.031 | encorafenib 0.001 | [3] -0.069 | [4] -0.06 | filanesib -0.073 | zotarolimus 0.043 | idasanutlin -0.103 | alisertib -0.01 | [5] -0.061 | gefitinib 0.009 | [6] 0.007 | lapatinib 0.011 | pictilisib 0.085

SYNE1 (UniProt Q8NF91)
inactive: saracatinib -0.054 | sotrastaurin -0.086 | alvocidib 0.011 | Tubastatin A 0.193 | [1] -0.14 | defactinib -0.092 | rucaparib -0.039 | [2] 0.045 | encorafenib -0.101 | [3] 0.076 | [4] 0.316 | filanesib -0.079 | zotarolimus 0.019 | idasanutlin -0.029 | alisertib 0.002 | gefitinib 0.049 | [6] 0.084 | pictilisib 0.187

SLC44A2 isoform 2 (UniProt Q8IWA5)
Chain of UniProt Q8IWA5 (Q8IWA5 whole entry, looked up): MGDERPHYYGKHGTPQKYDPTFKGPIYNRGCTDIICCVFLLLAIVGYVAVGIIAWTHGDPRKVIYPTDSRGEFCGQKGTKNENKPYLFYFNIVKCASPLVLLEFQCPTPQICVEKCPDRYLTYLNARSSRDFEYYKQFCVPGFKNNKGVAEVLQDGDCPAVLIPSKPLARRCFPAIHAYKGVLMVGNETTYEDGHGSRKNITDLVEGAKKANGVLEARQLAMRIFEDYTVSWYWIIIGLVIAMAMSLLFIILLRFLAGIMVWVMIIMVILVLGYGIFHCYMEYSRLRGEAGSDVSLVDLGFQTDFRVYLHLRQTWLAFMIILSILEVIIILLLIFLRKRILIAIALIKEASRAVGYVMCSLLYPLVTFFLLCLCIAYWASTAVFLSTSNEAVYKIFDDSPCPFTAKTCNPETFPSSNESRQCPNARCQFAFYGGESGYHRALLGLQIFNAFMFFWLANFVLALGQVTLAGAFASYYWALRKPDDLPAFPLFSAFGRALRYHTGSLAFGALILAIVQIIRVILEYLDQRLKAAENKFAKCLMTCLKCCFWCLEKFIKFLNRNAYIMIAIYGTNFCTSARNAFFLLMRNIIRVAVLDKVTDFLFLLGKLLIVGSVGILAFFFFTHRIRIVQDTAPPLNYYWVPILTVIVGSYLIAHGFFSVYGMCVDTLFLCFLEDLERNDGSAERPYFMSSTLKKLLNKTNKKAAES
inactive: saracatinib 0.104 | sotrastaurin 0.056 | alvocidib -0.051 | Tubastatin A -0.053 | [1] -0.055 | defactinib -0.137 | rucaparib -0.044 | [2] 0.043 | encorafenib -0.125 | [3] 0.02 | [4] 0.018 | filanesib 0.048 | zotarolimus -0.028 | idasanutlin 0.026 | alisertib -0.118 | gefitinib 0.002 | [6] 0.057 | pictilisib 0.13
